# From PubChem BioAssay (NCATS)
# Values joined by “and” are separate entries in the source; they are usually repeats but may differ in a detail not shown here. Identical values can stand only once. Results filed as inconclusive are left out. Entries that show only a call come without a potency. Values without a mark were called inactive. Active and inactive are the calls of the source. Unless noted, the call rests on the fitted dose curve; in most records, active means well fitted curve in the direction sought with a large enough effect; inconclusive means small, poorly fitted or top-dose-only effect, or another doubt; inactive means no such curve, though single readings can be large; an effect the other way counts as inactive or inconclusive.
# Key:
# [1] = target: Cellular tumor antigen p53 (Homo sapiens) (UniProt P04637); experiment: Primary qHTS for small molecule compounds that upregulate eGFP-tagged delta133p53alpha (in N-terminal) cells. (AID 2060322); conditions: NCI-H358 eGFP-delta133p53alpha fluorescence, 24 h; activation: active compounds read high; further: nearly all actives have a fitted effect of over 75% in size; further: potency means the concentration at half of the fitted maximal effect
# In short: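 NCI-H358 cells pre-induced 24 h with 10 ng/ml doxycycline to express N-terminal eGFP-delta133p53alpha, then dosed 24 h at 37C without doxycycline; fixed, Hoechst-stained, GFP intensity by laser scanning cytometry, normalized to DMSO (0%) and 57.5 uM 5-azacytidine (100%).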
# [2] = target: Aldehyde dehydrogenase, mitochondrial (Homo sapiens) (UniProt P05091); experiment: qHTS for Inhibitors of the Aldehyde Dehydrogenase Family (ALDH2) Confirmatory screens (AID 2061303; active means well fitted inhibition curve with a large enough effect; title and protocol of this record describe different tests; further: nearly all actives have a fitted effect of over 45% in size; further: potency means the concentration at half of the fitted maximal effect); conditions: ALDH inhibition qHTS; series mostly up to 45.4 µM
# [3] = target: Aldehyde dehydrogenase, mitochondrial (Homo sapiens) (UniProt P05091); experiment: qHTS for Inhibitors of the Aldehyde Dehydrogenase Family (ALDH2) Primary screen (AID 2061308); conditions: ALDH2 enzyme inhibition qHTS, 1536-well; series mostly up to 56 µM; further: nearly all actives have a fitted effect of over 55% in size
# [4] = target: Retinaldehyde dehydrogenase 3 (Homo sapiens) (UniProt P47895); experiment: qHTS for Inhibitors of the Aldehyde Dehydrogenase Family (ALDH1A3) Confirmatory screens (AID 2061311); conditions: ALDH inhibition qHTS; series mostly up to 46 µM; further: nearly all actives have a fitted effect of over 60% in size; further: potency means the concentration at half of the fitted maximal effect
# [5] = target: Retinaldehyde dehydrogenase 3 (Homo sapiens) (UniProt P47895); experiment: qHTS for Inhibitors of the Aldehyde Dehydrogenase Family (ALDH1A3) Validation screen (AID 2061312); conditions: ALDH1A3 enzyme inhibition qHTS validation, fluorescence; series mostly up to 84.7 µM; further: nearly all actives have a fitted effect of over 45% in size; further: potency means the concentration at half of the fitted maximal effect
# [6] = target: Retinaldehyde dehydrogenase 3 (Homo sapiens) (UniProt P47895); experiment: qHTS for Inhibitors of the Aldehyde Dehydrogenase Family (ALDH1A3) Primary screen (AID 2061315); conditions: ALDH inhibition qHTS; series mostly up to 56 µM
# [7] = target: Aldehyde dehydrogenase 1A1 (Homo sapiens) (UniProt P00352); experiment: qHTS for Inhibitors of the Aldehyde Dehydrogenase Family (ALDH1A1) Confirmatory screens (AID 2061316); conditions: ALDH inhibition qHTS; series mostly up to 47.3 µM; further: nearly all actives have a fitted effect of over 65% in size; further: potency means the concentration at half of the fitted maximal effect
# [8] = target: Retinal dehydrogenase 2 (Homo sapiens) (UniProt O94788); experiment: qHTS for Inhibitors of the Aldehyde Dehydrogenase Family (ALDH1A2) Confirmation screens (AID 2061314); conditions: ALDH1A2 enzyme inhibition qHTS confirmation; series mostly up to 45.9 µM; further: nearly all actives have a fitted effect of over 65% in size; further: potency means the concentration at half of the fitted maximal effect
# [9] = BET inhibitor-based combinations targeting novel dependencies in MECOM-rearranged (r) AML: OCI-AML3 cell line (AID 2202232); conditions: CellTiter-Glo luminescence, 48 h; Potency: OCI-AML3 viability; series mostly up to 46 µM; further: nearly all actives have a fitted effect of over 35% in size; further: potency means the concentration at half of the fitted maximal effect
# In short: (§1)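 Here, 11-point titrations of each agent were applied to 500 seeded cells and incubated 48 hr; CellTiter-Glo signal, scaled against DMSO and empty wells, was integrated as AUC, then Z-scored within the individual line.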
# [10] = BET inhibitor-based combinations targeting novel dependencies in MECOM-rearranged (r) AML: MV-4-11 cell line (AID 2202233); conditions: MV-4-11 AML viability, CellTiter-Glo luminescence, 48 h; series mostly up to 46 µM; further: nearly all actives have a fitted effect of over 45% in size; further: potency means the concentration at half of the fitted maximal effect
# In short: (§2)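 Normalized to DMSO and empty-well controls, the luminescence data from CellTiter-Glo after 48 hr drug exposure were fitted across 11 concentrations. Reported metrics are area under the dose-response curve and its Z-transformed form.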
# [11] = BET inhibitor-based combinations targeting novel dependencies in MECOM-rearranged (r) AML: HNT-34 cell line (AID 2202234); conditions: HNT-34 AML viability, CellTiter-Glo luminescence, 48 h; series mostly up to 46 µM; further: nearly all actives have a fitted effect of over 35% in size; further: potency means the concentration at half of the fitted maximal effect
# In short: as §2
# [12] = BET inhibitor-based combinations targeting novel dependencies in MECOM-rearranged (r) AML: UCSD-AML1 cell line (AID 2202235); conditions: UCSD-AML1 AML cells viability, CellTiter-Glo, 48 h; series mostly up to 46 µM; further: nearly all actives have a fitted effect of over 40% in size; further: potency means the concentration at half of the fitted maximal effect
# In short: as §2
# [13] = BET inhibitor-based combinations targeting novel dependencies in MECOM-rearranged (r) AML: AML-191 cell line (AID 2202236; further: nearly all actives have a fitted effect of over 35% in size; further: potency means the concentration at half of the fitted maximal effect); conditions: AML-191 viability, CellTiter-Glo luminescence, 48 h; series mostly up to 46 µM
# In short: as §1
# [14] = BET inhibitor-based combinations targeting novel dependencies in MECOM-rearranged (r) AML: AML-194 cell line (AID 2202237; further: nearly all actives have a fitted effect of over 40% in size; further: potency means the concentration at half of the fitted maximal effect); conditions: AML-194 (MECOM-r AML) viability, CellTiter-Glo, 48 h; series mostly up to 46 µM
# In short: as §1
# [15] = BET inhibitor-based combinations targeting novel dependencies in MECOM-rearranged (r) AML: SET-2 cell line (AID 2202231); conditions: SET-2 AML cells viability, CellTiter-Glo luminescence, 48 h; viability: active compounds read low, concentration not given here; further: nearly all actives have a fitted effect of over 35% in size
# In short: as §1
# [16] = qHTS for Inhibitors of the Aldehyde Dehydrogenase Family (ALDH1A2, ALDH1A3, ALDH2, ALDH3A1) (AID 2061307); conditions: ALDH inhibition qHTS; series mostly up to 50.3 µM; further: nearly all actives have a fitted effect of over 50% in size
# Sequence of Cellular tumor antigen p53 (Homo sapiens) (P04637 whole entry, looked up): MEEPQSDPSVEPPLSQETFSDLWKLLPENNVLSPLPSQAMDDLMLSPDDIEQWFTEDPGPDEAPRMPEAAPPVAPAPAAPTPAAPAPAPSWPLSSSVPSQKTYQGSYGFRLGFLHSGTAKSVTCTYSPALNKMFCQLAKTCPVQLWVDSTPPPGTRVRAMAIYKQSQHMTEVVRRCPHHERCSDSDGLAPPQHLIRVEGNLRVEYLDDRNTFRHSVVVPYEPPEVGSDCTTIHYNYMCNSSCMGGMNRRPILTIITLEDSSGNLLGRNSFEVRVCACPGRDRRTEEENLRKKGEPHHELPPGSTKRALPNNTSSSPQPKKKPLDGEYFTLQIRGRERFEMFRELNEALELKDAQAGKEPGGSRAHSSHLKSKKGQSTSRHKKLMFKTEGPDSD
smiles,measurement,setting,value
C=CC(=O)N1CCN(C(=O)CNc2cc(-c3ccccc3Cl)c(Cl)cc2OC)CC1,activation,[1],8.59%
same,Potency,[2],inactive
same,Potency,[3],inactive
same,Potency,[4],inactive
same,Potency,[5],inactive
same,Potency,[6],inactive
same,Potency,[7],inactive
O=C(CCCCCCC(=O)Nc1ccccc1)NO,activation,[1],17.7% and 26.7%
same,Potency,[2],inactive
same,Potency,[3],inactive
same,Potency,[4],inactive
same,Potency,[5],22.4 µM (active)
same,Potency,[8],inactive
same,Potency,[7],inactive
same,Potency,[9],1.86 µM (active)
same,Potency,[10],0.742 µM (active)
C=CC(=O)Nc1cccc(Nc2nc(Nc3ccc(Oc4ccnc(C(=O)NC)c4)cc3)ncc2F)c1,Potency,[1],4.26 µM (active)
same,Potency,[2],inactive
same,Potency,[3],inactive
same,Potency,[4],inactive
same,Potency,[8],inactive
same,Potency,[6],inactive
same,Potency,[7],inactive
same,Potency,[9],18.6 µM (active)
same,Potency,[10],6.61 µM (active)
same,Potency,[11],8.33 µM (active)
same,Potency,[12],18.6 µM (active)
same,Potency,[13],16.6 µM (active)
same,Potency,[14],18.6 µM (active)
COC(=O)N1CCN(Cc2cccc(NC(=O)Nc3ccc(C)nc3)c2F)CC1,activation,[1],4.35% and -6.68%
same,Potency,[2],inactive
same,Potency,[3],inactive
same,Potency,[4],inactive
same,Potency,[5],inactive
same,Potency,[8],inactive
same,Potency,[6],inactive
same,Potency,[7],inactive
same,viability,[15],104%
same,Potency,[9],inactive
same,Potency,[11],inactive
same,Potency,[13],inactive
same,Potency,[14],inactive
COc1ccc(-c2ccn(CC[C@](C)(C(=O)NO)S(C)(=O)=O)c(=O)c2)c(F)c1,activation,[1],-16.3%
same,Potency,[2],7.94 µM (active)
same,Potency,[3],inactive
same,Potency,[4],7.98 µM (active)
same,Potency,[8],5.65 µM (active)
same,Potency,[7],2.52 µM (active)
C=C1C(=O)OC2C1CCC(=C)C1CC(OC(C)=O)C(=C)C12 (stereo not given),Potency,[1],16.9 µM (active)
same,Potency,[2],inactive
same,Potency,[3],inactive
same,Potency,[6],inactive
COc1c2c(c(C)c3c1C(=O)OC3)OC1(C)CC(O)C34OC(OC)(CC(O)C3(C)C1C2)OC4(C)C (stereo not given),activation,[1],-9.92%
same,Potency,[16],inactive
same,Potency,[3],inactive
same,Potency,[6],inactive
COc1ccc(-c2c(-c3cc(C(=O)O)ccn3)ncn2C)cc1,activation,[1],-2.33%
same,Potency,[2],inactive
same,Potency,[8],28.3 µM (active)
same,Potency,[6],inactive
same,Potency,[7],inactive
O=C(NCc1ccc(S(=O)(=O)c2cc(F)cc(F)c2)cc1)c1ccc2nccn2c1,activation,[1],17.2%
same,Potency,[16],10.1 µM (active)
same,Potency,[3],inactive
same,Potency,[5],inactive
same,Potency,[8],inactive
same,Potency,[6],inactive
same,Potency,[7],11.3 µM (active)
Cc1cc(N2CCOCC2)cc2[nH]c(-c3c(NC[C@@H](O)c4cccc(Cl)c4)cc[nH]c3=O)nc12,Potency,[1],21.7 µM (active) and 23.9 µM (active)
same,Potency,[16],inactive
same,Potency,[3],inactive
same,Potency,[5],inactive
same,Potency,[6],inactive
same,Potency,[11],7.42 µM (active)
same,Potency,[12],0.296 µM (active)
same,Potency,[13],0.59 µM (active)
COC(=O)C1=COC(OC2OC(CO)C(O)C(O)C2O)C2C(COC(=O)/C=C/c3ccc(O)c(O)c3)C(O)C(O)C12 (stereo not given),activation,[1],-6.25%
same,Potency,[16],inactive
same,Potency,[3],inactive
same,Potency,[8],inactive
same,Potency,[7],inactive
CC/C=C/C(O)C(O)C1=C(C)C(=O)C2(O1)C(=O)NC(OC)(C(=O)c1ccccc1)C2O (stereo not given),activation,[1],15.3%
same,Potency,[16],inactive
same,Potency,[3],inactive
same,Potency,[8],inactive
same,Potency,[6],inactive
O=C(O)c1ccccc1C(=O)Nc1ccc(-c2ccccc2)cc1,activation,[1],-8.49% and 5.67%
same,Potency,[16],inactive
same,Potency,[3],inactive
same,"activity change, negative = inhibition",[4],-21.1% [at 0.0073 µM]
same,Potency,[8],10.1 µM (active)
same,Potency,[6],inactive
same,viability,[15],116%
same,Potency,[10],inactive
same,Potency,[11],inactive
same,Potency,[12],inactive
same,Potency,[13],inactive
same,Potency,[14],inactive
CC1CC(=O)[C@]2(O)C(C(=O)OCCc3ccc(O)c(O)c3)=CO[C@@H](O[C@@H]3O[C@H](CO)[C@@H](O)[C@H](O)[C@H]3O)[C@H]12 (stereo not given in full),activation,[1],6.87%
same,Potency,[16],inactive
same,Potency,[3],inactive
same,Potency,[8],inactive
same,Potency,[7],12.3 µM (active)
Cc1nnc(C(=O)NC(C)(C)c2nc(C(=O)NCc3ccc(F)cc3)c(O)c(=O)n2C)o1,activation,[1],12.2% and -3.35% and -11.5%
same,Potency,[16],1.59 µM (active)
same,Potency,[3],inactive
same,Potency,[5],inactive
same,Potency,[6],inactive
same,Potency,[7],inactive
same,viability,[15],118%
same,Potency,[10],inactive
same,Potency,[11],inactive
same,Potency,[12],inactive
same,Potency,[13],inactive
same,Potency,[14],inactive
C[C@@H]1O[C@@H](O[C@@H]2[C@@H](O)[C@@H](O[C@]3(CO)O[C@H](CO)[C@@H](O)[C@@H]3OC(=O)/C=C/c3ccc(O)cc3)O[C@H](CO)[C@H]2OC(=O)/C=C/c2ccc(O)cc2)[C@H](O)[C@H](O)[C@H]1O[C@@H]1O[C@@H](C)[C@H](O[C@@H]2OC[C@](O)(CO)[C@H]2O)[C@@H](O)[C@H]1O,activation,[1],-2.68%
same,Potency,[16],inactive
same,Potency,[3],inactive
O=C(/C=C/c1ccc(O)c(O)c1)O[C@H]1[C@H](OC2CCCCC2O)O[C@H](CO)[C@@H](O)[C@@H]1O (stereo not given in full),activation,[1],5.36%
same,Potency,[16],inactive
same,Potency,[3],inactive
same,Potency,[4],11 µM (active)
Clc1ccc2ncc(-c3cccc(NC4CNC4)n3)n2c1,activation,[1],11%
same,Potency,[16],inactive
same,Potency,[3],inactive
same,Potency,[4],inactive
same,Potency,[6],inactive
same,viability,[15],115%
same,Potency,[9],inactive
same,Potency,[10],inactive
same,Potency,[11],inactive
same,Potency,[13],inactive
OC[C@H]1O[C@@H](OC(CCCCc2ccc(O)cc2)CCc2ccc(O)cc2)[C@H](O)[C@@H](O)[C@@H]1O (stereo not given in full),activation,[1],-9.92%
same,Potency,[16],inactive
same,Potency,[3],inactive
